Laboratory results published in PubChem BioAssay (NCI).
The panel holds about 83,000 compounds, 20% with a hit somewhere; the sample as a whole holds those more often.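 48-hour exposure, single concentration, 96-well plates; percent growth endpoint where 0 means no net growth. Active: below 10.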 Unmarked numbers belong to inactive results. Active and inactive are the calls of the source.

Experiments:
Test in all cases: NCI-60 one-dose screen, 48 h (100 = growth as untreated, 0 = no growth, -100 = all killed)
Settings in all cases: 10 µM unless noted
[1] = system: NCI-H23 lung
[2] = system: NCI-H226 lung
[3] = system: NCI-H322M lung
[4] = system: HOP-62 NSCLC
[5] = system: HOP-92 NSCLC
[6] = system: NCI-H522 lung
[7] = system: A549/ATCC NSCLC
[8] = system: 786-0 renal
[9] = system: COLO 205 colon

SMILES | growth [1] | growth [2] | growth [3] [%] | growth [4] | growth [5] | growth [6] | growth [7] | growth [8] | growth [9]
C/C(=C(/c1ccc(O)cc1)c1ccc(OCCN2CCCC2)cc1)c1ccc(Cl)cc1 | 46.8% | 72.3% | 53.8 | 63.1% | 50.3% | 61.1% | 47.6% | 45.7% | -86.6% (active)
O=C(NCCNc1cc(-c2cn(-c3ccccc3)nc2-c2cccc(O)c2)ccn1)Nc1ccc(Cl)c(C(F)(F)F)c1 | 41.3% | 81.5% | 68.4 | 85.3% | 44% | 72.5% | 61.8% | 64.6% | 92.9%
CCN1C(=O)N(CC)C2C1NN=C1SC(c3ccccc3)=CC(=O)N12 (stereo not given) | 33% | 40.4% | 50.6 | 30.7% | 44.3% | -42.6% (active) | 36.3% | 37.6% | -40.3% (active)
COc1ccc(S(=O)(=O)n2cc(C=O)c3ccccc32)c(OC)c1 | 79.4% | 70.6% | 102 | 77.9% | 43.3% | – | 93.2% | 94.2% | 108%
CCCCOc1ccc(S(=O)(=O)N2CCN(c3nccc(N4CCOCC4)n3)CC2)cc1 | 44.2% | 58.3% | 45.1 | 88.9% | 14.3% | 81% | 28.9% | 39.1% | 77.3%
Cc1ccc(-c2cc(-c3ccc(N(C)C)cc3)n3c(n2)nc2ccccc23)cc1 | 57.1% | 57% | 103 | 83.1% | 21.7% | 25.4% | 56.5% | 80.8% | 92.5%
COc1ccc(Cn2cc3c(c2-c2cc(OC)c(OC)c(OC)c2)CCCc2cnoc2-3)cc1 | 32.5% | 53.6% | 39.6 | 43.2% | 50.6% | 10.4% | – | 37.1% | –
CCN(CC)CCN1C(=O)c2c(c3c4cccnc4[nH]c3c3ccc4ccccc4c23)C1=O | 60.3% | 79.4% | 76.7 | 38.4% | 91.9% | 65.4% | – | 60.9% | 72.1%
COc1ccc(NC2=C(Cl)C(=O)C(C)=C(C)C2=O)cc1 | 83.7% | 99% | 100 | 95.6% | -2.54% (active) | 85.6% | 98.3% | 113% | 109%
COc1ccc(-c2nc3cc(Cl)c(Cl)cc3n2CC(=O)N=Nc2c(O)[nH]c3ccc(Br)cc23)cc1 | -21.5% (active) | -16.2% (active) | 41 | -50.2% (active) | -34% (active) | 14% | -28.9% (active) | -17.3% (active) | -37.9% (active)
O=c1[nH]c(CNc2ccc(NCc3c(-c4ccccc4)no[n+]3[O-])cc2)nc2c1cnn2-c1ccccc1 | 63.4% | 77.1% | 80.2 | 105% | 85.4% | 60.8% | 63.8% | 86% | 101%
CNC(=O)c1c(NC(=O)c2ccc(F)cc2F)sc2c1CCC(=O)C2 | 5.55% (active) | 15.7% | 33.3 | 16.3% | -34% (active) | -10.1% (active) | 13.1% | 24% | -74% (active)
O=[N+]([O-])c1ccc(-c2nnc(SCc3ccc(O)c4ncccc34)o2)cc1 | 21.5% | 36.2% | 40.7 | 21.5% | -13.4% (active) | 17.2% | 25.8% | 33% | 49.9%
COc1ccc(/C=C/C(=O)c2nnn(-c3ccc(Br)cc3)c2C)cc1OC | 59.9% | 70.7% | 95.3 | 88.1% | 81% | 67.7% | 73.6% | 93.5% | 90.4%
Cc1cc(=O)n2nc(-c3cn(C)c4ccc(Cl)cc34)sc2n1 | 92.1% | 67.3% | 97.2 | 85.7% | 80.1% | – | 96.7% | 102% | 93.7%
C#CCOc1ccc(/C=N/Nc2nc(-c3cc4cc(Br)cc(Br)c4oc3=O)cs2)cc1 | 94.6% | 93.8% | 103 | 105% | 89.3% | 95% | 97% | 99.7% | 100%
CC1CCc2c(sc3nc(SCC(=O)N/N=C/c4ccc(Cl)cc4)n(-c4ccccc4)c(=O)c23)C1 (stereo not given) | 90.7% | 91% | 98.1 | 78.4% | 107% | 93.6% | 101% | 96.5% | 135%
COc1ccc(Cn2cc3c(c2-c2ccccc2)CCCc2cnoc2-3)cc1[N+](=O)[O-] | 74.8% | 66.6% | 96.2 | 68.6% | 62.7% | 58.2% | 66.7% | 87.6% | 46.8%
COc1ccc(-c2ccc3c4c(cccc24)C(=O)N(N2C(=O)c4cccc5cccc(c45)C2=O)C3=O)cc1 | 96.1% | 101% | 102 | 92.7% | 75.6% | 97.1% | 107% | 99.2% | 103%
C#C[C@]1(O)CC[C@H]2[C@@H]3CC=C4c5sc(Nc6nc(C)cc(OC)n6)nc5CC[C@]4(C)[C@H]3CC[C@@]21C | 71.9% | 71% | 92.9 | 40% | 43.9% | 88.1% | 53.9% | -4.27% (active) | 78.5%
NS(=O)(=O)c1ccc(Nc2nc(N/N=C/c3ccc(F)cc3)nc(Nc3ccccc3)n2)cc1 | 54.2% | 50.8% | 58.1 | 17.9% | 63.5% | 15.5% | 7.78% (active) | 58.8% | 20.9%
COc1ccc(-c2nc3cc(Cl)c(Cl)cc3n2CC(=O)N=Nc2c(O)[nH]c3ccccc23)cc1 | 31.4% | -8.79% (active) | 70.3 | 45.3% | 24.1% | 87.9% | 27.8% | 100% | 55%
CCOC(=O)/C=c1\sc2n(c1=O)C1C(NN=2)N(CC)C(=O)N1CC (stereo not given) | 79.6% | 81.2% | 78.9 | 71.6% | 75.3% | 33.3% | 62.1% | 63% | 51.3%
N/C(=N\OC(=O)CSc1nc2ccccc2s1)c1ccc2ccccc2c1 | 95.3% | 99.6% | 101 | 92% | 95.9% | 91.2% | 102% | 103% | 107%
O=C1CSC(=O)N1Cc1cc2ccccc2nc1Cl | 99.7% | 102% | 108 | 101% | 94.5% | 94.3% | 99.6% | 100% | 109%
COc1ccc2c(c1)c(-c1nn3c(=O)cc(-c4ccccc4)nc3s1)cn2C | 63% | 21.1% | 65.2 | 43.2% | 18.7% | -34% (active) | 56.7% | 37.8% | 27.2%
Cc1nn(-c2ccc(Cl)cc2)c(C)c1N=Nc1ccc2oc(=O)ccc2c1 | 82.4% | 92.9% | 104 | 91.7% | – | 81.7% | 77.6% | 78.8% | 105%
C=C1C(=O)O[C@@H]2C[C@@H](C)/C=C\C(=O)[C@](C)(OC(C)=O)C[C@H](OC(=O)/C(C)=C\C)[C@@H]12 | -13.9% (active) | -43.4% (active) | 88 | 74.6% | -35.6% (active) | -82.4% (active) | 72.9% | -62.8% (active) | -78.3% (active)
CCCCCCCCCC[C@@H](C)[C@@H]1CC(=O)N[C@H]([C@@H](C)O)C(=O)N[C@@H](C)C(=O)N[C@H](C)C(=O)N[C@@H](CCC(N)=O)C(=O)N[C@H](Cc2ccc(O)cc2)C(=O)N[C@@H](C(C)CC)C(=O)O1 (stereo not given in full) | 35.6% | 42.1% | 89.1 | 73.9% | 43.3% | 36.1% | 47.6% | 91.8% | 66%
